# Test results: PubChem BioAssay AID1159580 (chemical genetic matrix, 2015)
# Several values for one entry are separate records, joined by “and”; a condition that tells them apart may be missing. Identical values can stand only once. In all, about 5,500 compounds went through this assay and about 2,000 (36%) were called active. Not shown: some 18% with an inconclusive outcome. Rule as the data show it: active = normalized growth mostly below about 0.91 (no sharp cut-off); inconclusive = no clear call, values can overlap the other calls; inactive = mostly above about 0.92. The list shows a part of the results. The source holds several records for some structures; these can differ, active in one and inactive in another.
# Assay: chemical genetic growth profiling, strain panel (AID 1159580);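 also: tested at 20 µM; growth read once vehicle control cultures reached saturation at 30 °C; 1 = growth at the plate median or of vehicle wells; lower values mean less growth of the strain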
# Conditions: S. cerevisiae deletion strains, growth OD
smiles,measurement,setting,value
O=C(O)c1ccccc1Nc1cccc(C(F)(F)F)c1,normalized growth,"locus YAL013W, strain DEP1, stronger effect = lower value",0.857 (active)
same,normalized growth,"locus YAL021C, strain ccr4, stronger effect = lower value",0.847 (active)
same,normalized growth,"locus YAL026C, strain drs2, stronger effect = lower value",0.837 (active)
same,normalized growth,"locus YAL030W, strain snc1, stronger effect = lower value",0.817 (active)
same,normalized growth,"locus YBL061C, strain skt5, stronger effect = lower value",0.845 (active)
same,normalized growth,"locus YBR009C, strain hhf1, stronger effect = lower value",0.848 (active)
same,normalized growth,"locus YBR021W, strain FUR4, stronger effect = lower value",0.764 (active)
same,normalized growth,"locus YBR023C, strain chs3, stronger effect = lower value",0.924 (inactive)
same,normalized growth,"locus YBR171W, strain sec66, stronger effect = lower value",0.69 (active)
same,normalized growth,"locus YBR229C, strain ROT2, stronger effect = lower value",0.983 (inactive)
same,normalized growth,"locus YBR231C, strain swc5, stronger effect = lower value",0.827 (active)
same,normalized growth,"locus YBR279W, strain paf1, stronger effect = lower value",0.859 (active)
same,normalized growth,"locus YCL011C, strain gbp2, stronger effect = lower value",0.86 (active)
same,normalized growth,"locus YCL016C, strain dcc1, stronger effect = lower value",0.87 (active)
same,normalized growth,"locus YCL029C, strain bik1, stronger effect = lower value",0.999 (inactive)
same,normalized growth,"locus YCL069W, strain vba3, stronger effect = lower value",0.834 (active)
same,normalized growth,"locus YCR088W, strain abp1, stronger effect = lower value",0.793 (active)
same,normalized growth,"locus YDL005C, strain med2, stronger effect = lower value",0.882 (active)
same,normalized growth,"locus YDL035C, strain GPR1, stronger effect = lower value",0.844 (active)
same,normalized growth,"locus YDL040C, strain nat1, stronger effect = lower value",0.852 (active)
same,normalized growth,"locus YDL074C, strain BRE1, stronger effect = lower value",0.768 (active)
same,normalized growth,"locus YDL101C, strain DUN1, stronger effect = lower value",0.972 (inactive)
same,normalized growth,"locus YDL185W, strain tfp1, stronger effect = lower value",0.979 (inactive)
same,normalized growth,"locus YDL192W, strain arf1, stronger effect = lower value",0.974 (inactive)
same,normalized growth,"locus YDR001C, strain nth1, stronger effect = lower value",0.805 (active)
same,normalized growth,"locus YDR069C, strain doa4, stronger effect = lower value",0.896 (active)
same,normalized growth,"locus YDR101C, strain arx1, stronger effect = lower value",0.984 (inactive)
same,normalized growth,"locus YDR137W, strain rgp1, stronger effect = lower value",0.623 (active)
same,normalized growth,"locus YDR150W, strain NUM1, stronger effect = lower value",0.996 (inactive)
same,normalized growth,"locus YDR159W, strain sac3, stronger effect = lower value",0.661 (active)
same,normalized growth,"locus YDR162C, strain NBP2, stronger effect = lower value",0.852 (inactive)
same,normalized growth,"locus YDR195W, strain ref2",0.998 (inactive)
same,normalized growth,"locus YDR297W, strain sur2, stronger effect = lower value",0.849 (active)
same,normalized growth,"locus YDR318W, strain mcm21, stronger effect = lower value",0.959 (inactive)
same,normalized growth,"locus YDR334W, strain swr1, stronger effect = lower value",0.788 (active)
same,normalized growth,"locus YDR335W, strain msn5, stronger effect = lower value",0.849 (active)
same,normalized growth,"locus YDR388W, stronger effect = lower value",0.975 (inactive)
same,normalized growth,"locus YDR392W, strain spt3, stronger effect = lower value",0.721 (active)
same,normalized growth,"locus YDR502C, strain sam2, stronger effect = lower value",0.915 (active)
same,normalized growth,"locus YEL003W, strain gim4, stronger effect = lower value",0.842 (active)
same,normalized growth,"locus YEL037C, strain rad23, stronger effect = lower value",0.831 (active)
same,normalized growth,"locus YEL061C, strain CIN8 (second series), stronger effect = lower value",0.815 (active)
same,normalized growth,"locus YEL061C, strain CIN8, stronger effect = lower value",0.952 (inactive)
same,normalized growth,"locus YER015W, strain faa2, stronger effect = lower value",0.869 (active)
same,normalized growth,"locus YER016W, strain bim1, stronger effect = lower value",0.837 (active)
same,normalized growth,"locus YER110C, stronger effect = lower value",1.01 (inactive)
same,normalized growth,"locus YER111C, strain swi4, stronger effect = lower value",0.829 (active)
same,normalized growth,"locus YER155C, strain BEM2 (second series), stronger effect = lower value",0.763 (active)
same,normalized growth,"locus YER155C, strain BEM2, stronger effect = lower value",0.914 (active)
same,normalized growth,"locus YER167W, strain BCK2, stronger effect = lower value",0.833 (active)
same,normalized growth,"locus YFR010W, strain ubp6, stronger effect = lower value",0.858 (active)
same,normalized growth,"locus YGL078C, strain dbp3, stronger effect = lower value",0.979 (inactive)
same,normalized growth,"locus YGL086W, strain mad1, stronger effect = lower value",0.96 (inactive)
same,normalized growth,"locus YGL167C, strain pmr1, stronger effect = lower value",0.751 (active)
same,normalized growth,"locus YGL173C, strain kem1, stronger effect = lower value",0.843 (active)
same,normalized growth,"locus YGL227W, strain vid30, stronger effect = lower value",0.812 (active)
same,normalized growth,"locus YGL240W, strain doc1, stronger effect = lower value",0.853 (active)
same,normalized growth,"locus YGL248W, strain PDE1, stronger effect = lower value",0.92 (inactive)
same,normalized growth,"locus YGL253W, strain hxk2, stronger effect = lower value",0.811 (active)
same,normalized growth,"locus YGR135W, strain pre9, stronger effect = lower value",0.895 (inactive)
same,normalized growth,"locus YGR229C, strain SMI1, stronger effect = lower value",0.727 (active)
same,normalized growth,"locus YGR252W, strain gcn5, stronger effect = lower value",0.645 (active)
same,normalized growth,"locus YHR013C, strain ard1, stronger effect = lower value",0.988 (inactive)
same,normalized growth,"locus YHR027C, strain rpn1, stronger effect = lower value",0.862 (active)
same,normalized growth,"locus YHR030C, strain SLT2, stronger effect = lower value",0.134 (active) and 0.985 (inactive)
same,normalized growth,"locus YHR079C, strain IRE1 (second series), stronger effect = lower value",0.988 (inactive)
same,normalized growth,"locus YHR079C, strain IRE1, stronger effect = lower value",0.126 (active)
same,normalized growth,"locus YHR094C, strain hxt1, stronger effect = lower value",1 (inactive)
same,normalized growth,"locus YHR129C, strain ARP1, stronger effect = lower value",0.918 (active)
same,normalized growth,"locus YHR142W, strain chs7, stronger effect = lower value",0.775 (active)
same,normalized growth,"locus YHR200W, strain rpn10, stronger effect = lower value",0.95 (inactive)
same,normalized growth,"locus YIL066C, strain RNR3, stronger effect = lower value",0.824 (active)
same,normalized growth,"locus YIL073C, strain SPO22, stronger effect = lower value",0.858 (inactive)
same,normalized growth,"locus YIL125W, strain kgd1, stronger effect = lower value",0.981 (inactive)
same,normalized growth,"locus YIR030C, strain dcg1, stronger effect = lower value",0.965 (inactive)
same,normalized growth,"locus YJL092W, strain hpr5, stronger effect = lower value",0.801 (active)
same,normalized growth,"locus YJL095W, strain BCK1 (second series), stronger effect = lower value",0.848 (active)
same,normalized growth,"locus YJL095W, strain BCK1, stronger effect = lower value",0.119 (active) and 0.83 (inactive)
same,normalized growth,"locus YJL115W, strain asf1, stronger effect = lower value",0.843 (active)
same,normalized growth,"locus YJL129C, strain trk1, stronger effect = lower value",0.565 (active)
same,normalized growth,"locus YJL134W, strain LCB3, stronger effect = lower value",0.994 (inactive)
same,normalized growth,"locus YJL154C, strain vps35, stronger effect = lower value",0.792 (active)
same,normalized growth,"locus YJL164C, strain tpk1, stronger effect = lower value",0.873 (active)
same,normalized growth,"locus YJL166W, strain qcr8, stronger effect = lower value",0.853 (active)
same,normalized growth,"locus YJL168C, strain set2, stronger effect = lower value",0.99 (inactive)
same,normalized growth,"locus YJL187C, strain SWE1 (second series), stronger effect = lower value",0.941 (inactive)
same,normalized growth,"locus YJL187C, strain SWE1, stronger effect = lower value",0.833 (active)
